Source: PubChem BioAssay (Tox21)
Records with an inconclusive call do not appear. Active and inactive are the calls of the source. Unless noted, calls follow the shape of the dose curve; as a rule, active = well fitted curve in the direction sought with a large enough effect in the repeat runs; inconclusive = weak or mixed curves; inactive = no such curve, though single readings can be large; an effect the other way counts as inactive or inconclusive.

What was measured:
[1] = molecular target: Aryl hydrocarbon receptor (Homo sapiens) (UniProt P35869); assay: qHTS assay to identify small molecule that activate the aryl hydrocarbon receptor (AhR) signaling pathway (AID 743085);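 also: HG2L7.5c1 human HepG2 liver cells with stably integrated DRE-driven firefly reporter; series mostly up to about 70 µM; nearly all actives have a fitted effect of over 15% in size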
In short: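 AhR agonist activity is inferred from enhanced light output of a DRE-controlled firefly luciferase reporter in HepG2 cells, measured with ONE-Glo following 24 h treatment at 37C.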

[2] = qHTS assay to identify small molecule that activate the aryl hydrocarbon receptor (AhR) signaling pathway - cell viability counter screen (AID 743086);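 also: HepG2 liver cells carrying the AhR DRE luciferase reporter; series mostly up to about 70 µM; nearly all actives have a fitted effect of over 45% in size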
In short: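 HepG2-AhR-luc (HG2L7.5c1) cells, 4000/well, were preincubated 5 h at 37C, exposed to compound in qHTS format for 24 hr at 37C, then given CellTiter-Fluor for 30 min; viability was read as fluorescence in the reporter wells.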

[3] = molecular target: Peroxisome proliferator-activated receptor gamma (Homo sapiens) (UniProt P37231); assay: qHTS assay to identify small molecule agonists of the peroxisome proliferator-activated receptor gamma (PPARg) signaling pathway (AID 743094; active = well fitted activation curve with a large enough effect in the signal ratio in the repeat runs, not every such curve was filed as active; the % refers to the signal ratio)
In short: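 GeneBLAzer PPARg UAS-bla HEK293H cells carrying a stably integrated beta-lactamase reporter were pre-incubated 5 h at 37C, then exposed to compounds in DMSO for 17 h at 37C; LiveBLAzer B/G FRET substrate was added for 1 h at room temperature and fluorescence read.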

[4] = molecular target: Peroxisome proliferator-activated receptor gamma (Homo sapiens) (UniProt P37231); assay: qHTS assay to identify small molecule antagonists of the peroxisome proliferator-activated receptor gamma (PPARg) signaling pathway (AID 743191; calls by dose curve; also: series mostly up to about 63 µM; nearly all actives have a fitted effect of over 30% in size)
In short: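 GeneBLAzer PPARg UAS-bla HEK293H cells carrying a UAS-driven beta-lactamase reporter were plated at 3000 cells/well, preincubated 5 h at 37C, then given compound for 17 h at 37C; LiveBLAzer B/G FRET substrate was read after 1 h at room temperature.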

[5] = qHTS assay to identify small molecule antagonists of the peroxisome proliferator-activated receptor gamma (PPARg) signaling pathway - cell viability counter screen (AID 743194); also: nearly all actives have a fitted effect of over 55% in size
In short: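 PPARg-UAS-bla HEK293H cells were plated, rested 5 h at 37 C, then treated with compounds plus rosiglitazone (50 nM final) for 17 h at 37 C; viability was then read by CellTiter-Glo luminescence after 30 min at room temperature.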

[6] = qHTS assay for small molecule agonists of the antioxidant response element (ARE) signaling pathway (AID 743202; active = well fitted activation curve with a large enough effect in the signal ratio in the repeat runs, not every such curve was filed as active; the % refers to the signal ratio)
In short: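 Compounds delivered in DMSO to ARE-bla HepG2 cells (2,000 cells/well, pre-incubated 5 h) and left 16 h at 37 C. LiveBLAzer B/G FRET substrate then added for 2 h at RT before fluorescence reading.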

[7] = qHTS assay for small molecule agonists of the antioxidant response element (ARE) signaling pathway - cell viability counter screen (AID 743203; calls by dose curve; also: nearly all actives have a fitted effect of over 55% in size)
In short: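 CellSensor ARE-bla HepG2 cells, 2,000 per well, rested 5 hrs at 37C/5% CO2, then exposed to compound in DMSO for 16 hrs; viability read as CellTiter-Glo luminescence after 30 min at room temperature, in the reporter wells.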

[8] = qHTS assay for small molecule activators of the heat shock response signaling pathway - cell viability counter screen (AID 743209); also: nearly all actives have a fitted effect of over 50% in size
In short: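 CellSensor HSE-bla HeLa cells, plated overnight at 37 C/5% CO2, were exposed to compounds in DMSO for 5 h at 37 C. Viability was then read in the same wells by CellTiter-Glo luminescence after 30 min at room temperature.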

[9] = qHTS assay for small molecule activators of the heat shock response signaling pathway (AID 743210; active = well fitted activation curve with a large enough effect in the signal ratio in the repeat runs, with a control signal flat, not every such curve was filed as active; the % refers to the signal ratio;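 also: HeLa cells with beta-lactamase reporter driven by heat shock elements; series mostly up to about 63 µM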)
In short: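 Reporter gene assay: HeLa cells stably bearing an HSE-bla construct, compound treatment 5 h at 37 C, LiveBLAzer substrate 2.5 h at RT, fluorescence intensity.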

[10] = qHTS assay to identify small molecule agonists of the peroxisome proliferator-activated receptor delta (PPARd) signaling pathway - cell viability counter screen (AID 743211); also: nearly all actives have a fitted effect of over 55% in size
In short: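 qHTS cell viability: PPARd-bla HEK293H; 17 h cpd, 37C; CellTiter-Glo, luminescence at 30 min RT.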

[11] = molecular target: Peroxisome proliferator-activated receptor delta (Homo sapiens) (UniProt Q03181); assay: qHTS assay to identify small molecule agonists of the peroxisome proliferator-activated receptor delta (PPARd) signaling pathway (AID 743212; calls by dose curve)
In short: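 A PPARd-bla HEK293H line with beta-lactamase under an Upstream Activator Sequence is treated with compounds at 37 C. Substrate loading for 2 h at room temperature precedes the fluorescence measurement.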

[12] = qHTS assay to identify small molecule agonists of the farnesoid-X-receptor (FXR) signaling pathway - cell viability counter screen (AID 743218); also: nearly all actives have a fitted effect of over 45% in size
In short: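 FXR-UAS-bla HEK 293T cells, plated 5 h at 37 C, were exposed to compounds for 16 h at 37 C. CellTiter-Glo was then added to the same wells as the bla readout; luminescence read after 30 min at room temperature.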

[13] = qHTS assay to identify small molecule antagonists of the farnesoid-X-receptor (FXR) signaling pathway - cell viability counter screen (AID 743221; active = well fitted cell-killing curve with a large enough effect in the repeat runs, not every such curve was filed as active; also: nearly all actives have a fitted effect of over 50% in size)
In short: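 After a 5 h settling period, FXR-bla HEK 293T cells receive compound and chenodeoxycholic acid (50 uM final) and incubate 16 h at 37 C; CellTiter-Glo luminescence, read after 30 min at room temperature, reports cell viability.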

[14] = qHTS assay to identify small molecule agonists of the vitamin D receptor (VDR) signaling pathway - cell viability counter screen (AID 743224); also: series mostly up to about 63 µM; nearly all actives have a fitted effect of over 50% in size
In short: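 VDR-bla cells were preincubated 4 h at 37C/5% CO2, then exposed to compounds for 16 h. After the 2 h room-temperature bla FRET read, CellTiter-Glo was added to the same wells and luminescence read after 30 min.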

[15] = qHTS assay to identify small molecule antagonists of the peroxisome proliferator-activated receptor delta (PPARd) signaling pathway - cell viability counter screen (AID 743213); also: nearly all actives have a fitted effect of over 50% in size
In short: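 HEK293H PPARd UAS-bla cells, 5 h pre-incubation, compound + L165041 300 nM final, 17 h 37 C; B/G FRET substrate 2 h RT; then CellTiter-Glo 30 min RT, luminescence.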

[16] = molecular target: Peroxisome proliferator-activated receptor delta (Homo sapiens) (UniProt Q03181); assay: qHTS assay to identify small molecule antagonists of the peroxisome proliferator-activated receptor delta (PPARd) signaling pathway (AID 743215; active = well fitted inhibition curve with a large enough effect in the signal ratio in the repeat runs, not every such curve was filed as active; the % refers to the signal ratio;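 also: cells stimulated with agonist L165041 at 300 nM final during compound exposure; series mostly up to about 62 µM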)
In short: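 PPARd UAS-bla HEK293H cells were pre-incubated 5 h at 37 C, then given test compounds in DMSO plus agonist L165041 (300 nM final). After 17 h at 37 C, beta-lactamase FRET substrate was added; fluorescence read after 2 h at room temperature.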

[17] = molecular target: Vitamin D3 receptor (Homo sapiens) (UniProt P11473); assay: qHTS assay to identify small molecule agonists of the vitamin D receptor (VDR) signaling pathway (AID 743222; calls by dose curve)
In short: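 VDR-bla cells were plated 4 h at 37C/5% CO2, then exposed to compounds in DMSO for 16 h. After LiveBLAzer B/G FRET substrate addition and 2 h at room temperature, beta-lactamase reporter fluorescence was read.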

[18] = molecular target: Vitamin D3 receptor (Homo sapiens) (UniProt P11473); assay: qHTS assay to identify small molecule antagonists of the vitamin D receptor (VDR) signaling pathway (AID 743223; active = well fitted inhibition curve with a large enough effect in the signal ratio in the repeat runs, not every such curve was filed as active; the % refers to the signal ratio)
In short: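 Reporter line VDR-bla; stimulus 1alpha,25-(OH)2 vitamin D3, 3 nM final; compound co-addition, 16 h 37C/5% CO2; LiveBLAzer B/G substrate 2 h RT; fluorescence intensity.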

[19] = molecular target: Bile acid receptor (Homo sapiens) (UniProt Q96RI1); assay: qHTS assay to identify small molecule antagonists of the farnesoid-X-receptor (FXR) signaling pathway (AID 743217; active = well fitted inhibition curve with a large enough effect in the signal ratio in the repeat runs, not every such curve was filed as active; the % refers to the signal ratio)
In short: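 FXR-UAS-bla HEK 293T cells pre-incubated 5 h at 37 °C, then exposed to compounds with chenodeoxycholic acid (50 uM final) for 16 h at 37 °C. Beta-lactamase reporter read by LiveBLAzer B/G FRET substrate fluorescence after 2 h at room temperature.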

Measured: Potency

Peroxisome proliferator-activated receptor delta (Homo sapiens), sequence (Q03181 whole entry, looked up): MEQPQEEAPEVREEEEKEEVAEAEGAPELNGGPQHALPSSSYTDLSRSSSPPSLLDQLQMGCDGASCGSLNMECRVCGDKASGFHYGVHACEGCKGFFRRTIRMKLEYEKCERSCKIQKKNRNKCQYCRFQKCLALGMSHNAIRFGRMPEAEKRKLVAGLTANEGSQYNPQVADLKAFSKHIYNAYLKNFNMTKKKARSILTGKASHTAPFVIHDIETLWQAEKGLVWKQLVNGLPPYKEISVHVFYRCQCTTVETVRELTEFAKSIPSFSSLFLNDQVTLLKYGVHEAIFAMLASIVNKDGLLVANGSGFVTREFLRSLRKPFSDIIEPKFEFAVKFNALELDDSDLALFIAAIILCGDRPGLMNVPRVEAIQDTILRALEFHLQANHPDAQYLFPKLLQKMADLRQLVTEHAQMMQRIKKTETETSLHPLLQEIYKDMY
Aryl hydrocarbon receptor (Homo sapiens), sequence (P35869 whole entry, looked up): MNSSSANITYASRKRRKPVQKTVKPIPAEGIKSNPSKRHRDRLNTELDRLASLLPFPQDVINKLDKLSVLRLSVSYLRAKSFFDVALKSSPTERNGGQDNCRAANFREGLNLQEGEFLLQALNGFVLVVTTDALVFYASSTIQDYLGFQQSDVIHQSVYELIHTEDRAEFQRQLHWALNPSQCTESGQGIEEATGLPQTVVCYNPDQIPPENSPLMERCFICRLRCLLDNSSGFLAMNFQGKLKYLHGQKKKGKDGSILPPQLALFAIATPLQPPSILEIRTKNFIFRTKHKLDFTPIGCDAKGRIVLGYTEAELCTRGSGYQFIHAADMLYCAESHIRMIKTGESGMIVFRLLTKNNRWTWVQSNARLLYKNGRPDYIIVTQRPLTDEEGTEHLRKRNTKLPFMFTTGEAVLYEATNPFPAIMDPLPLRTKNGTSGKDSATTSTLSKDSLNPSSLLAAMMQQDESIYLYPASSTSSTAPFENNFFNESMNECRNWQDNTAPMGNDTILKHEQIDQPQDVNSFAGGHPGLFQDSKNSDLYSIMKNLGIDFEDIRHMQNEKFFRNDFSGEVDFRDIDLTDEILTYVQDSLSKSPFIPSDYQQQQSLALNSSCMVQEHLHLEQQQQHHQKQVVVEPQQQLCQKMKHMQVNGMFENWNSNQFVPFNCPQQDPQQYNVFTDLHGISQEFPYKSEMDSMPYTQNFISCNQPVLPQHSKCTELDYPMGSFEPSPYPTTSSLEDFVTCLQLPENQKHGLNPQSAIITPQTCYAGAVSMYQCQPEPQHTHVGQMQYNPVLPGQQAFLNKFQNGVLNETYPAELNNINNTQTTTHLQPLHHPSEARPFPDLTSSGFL
Peroxisome proliferator-activated receptor gamma (Homo sapiens), sequence (P37231 whole entry, looked up): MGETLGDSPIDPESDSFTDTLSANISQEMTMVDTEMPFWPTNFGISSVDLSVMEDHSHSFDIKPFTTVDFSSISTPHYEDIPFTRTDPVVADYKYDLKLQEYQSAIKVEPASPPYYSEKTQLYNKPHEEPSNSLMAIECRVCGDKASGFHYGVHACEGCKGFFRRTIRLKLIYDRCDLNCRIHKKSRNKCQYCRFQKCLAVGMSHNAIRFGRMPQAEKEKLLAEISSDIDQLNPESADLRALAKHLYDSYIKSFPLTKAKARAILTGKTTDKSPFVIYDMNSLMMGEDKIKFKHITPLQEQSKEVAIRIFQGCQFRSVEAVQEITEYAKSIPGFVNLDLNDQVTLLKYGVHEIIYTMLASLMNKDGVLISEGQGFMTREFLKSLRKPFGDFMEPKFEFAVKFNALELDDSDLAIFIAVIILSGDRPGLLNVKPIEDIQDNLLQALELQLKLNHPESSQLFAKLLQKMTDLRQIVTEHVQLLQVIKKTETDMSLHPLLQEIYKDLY
Vitamin D3 receptor (Homo sapiens), sequence (P11473 whole entry, looked up): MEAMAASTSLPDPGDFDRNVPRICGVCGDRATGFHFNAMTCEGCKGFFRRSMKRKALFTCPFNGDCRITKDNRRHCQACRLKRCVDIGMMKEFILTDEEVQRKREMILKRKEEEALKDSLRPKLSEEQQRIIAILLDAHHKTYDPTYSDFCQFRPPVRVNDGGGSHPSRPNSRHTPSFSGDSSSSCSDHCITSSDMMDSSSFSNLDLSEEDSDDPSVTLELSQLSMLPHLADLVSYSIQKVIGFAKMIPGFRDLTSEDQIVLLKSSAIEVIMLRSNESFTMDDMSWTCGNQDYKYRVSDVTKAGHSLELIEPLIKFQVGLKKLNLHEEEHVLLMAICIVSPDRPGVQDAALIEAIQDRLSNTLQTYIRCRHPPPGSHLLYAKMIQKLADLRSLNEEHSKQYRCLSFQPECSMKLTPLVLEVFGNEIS
Bile acid receptor (Homo sapiens), sequence (Q96RI1 whole entry, looked up): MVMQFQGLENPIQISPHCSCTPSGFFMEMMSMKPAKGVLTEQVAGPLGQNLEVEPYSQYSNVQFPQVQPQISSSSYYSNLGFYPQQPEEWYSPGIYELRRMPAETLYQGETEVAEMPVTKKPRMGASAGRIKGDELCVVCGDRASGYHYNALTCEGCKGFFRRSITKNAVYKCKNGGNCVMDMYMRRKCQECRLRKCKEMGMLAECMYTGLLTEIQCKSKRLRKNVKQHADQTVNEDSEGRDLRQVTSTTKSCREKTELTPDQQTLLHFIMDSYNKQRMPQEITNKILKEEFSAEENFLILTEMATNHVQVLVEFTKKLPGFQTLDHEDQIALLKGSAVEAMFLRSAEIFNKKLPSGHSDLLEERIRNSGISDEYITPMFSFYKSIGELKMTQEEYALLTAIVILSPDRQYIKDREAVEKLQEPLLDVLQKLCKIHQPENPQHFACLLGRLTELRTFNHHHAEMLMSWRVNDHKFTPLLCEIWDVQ

CN(C)CCN(C)CCN(C)C
not listed: [15] | [16] | [17] | [18] | [19]
inactive: all other assays above

CCOc1ccccc1OCC
not listed: [12] | [19]
inactive: all other assays above

CCN(Cc1ccccc1)c1ccccc1
not listed: [17] | [18] | [19]
inactive: all other assays above

CCN[C@H]1C[C@H](C)S(=O)(=O)c2sc(S(N)(=O)=O)cc21
not listed: [11] | [12] | [15] | [16] | [17]
inactive: all other assays above

CC(=O)NC(=O)c1ccccc1O
not listed: [10] | [15] | [17] | [18] | [19]
inactive: all other assays above

O=C(O)CC(C(=O)O)S(=O)(=O)O (configuration not stated)
not listed: [8] | [9] | [14] | [15] | [16] | [18] | [19]
inactive: all other assays above

CCOC(=O)COc1cc(-n2ncc(C(F)(F)F)c(C)c2=O)c(F)cc1Cl
not listed: [12] | [18] | [19]
inactive: all other assays above

COc1cc(C(=O)NCc2ccc(OCCN(C)C)cc2)cc(OC)c1OC
not listed: [6] | [15] | [17] | [18] | [19]
inactive: all other assays above

N[C@@H](CCC(=O)O)C(=O)O
not listed: [6] | [9] | [14] | [19]
inactive: all other assays above
